Inconclusive results are not listed. Unmarked numbers belong to inactive results. Activity calls are given as the source filed them. Calls follow the shape of the dose curve; as a rule, active = well fitted inhibition curve with a large enough effect in the repeat runs; inconclusive = weak or mixed curves; inactive = no such curve, though single readings can be large or run the other way.
% is scaled to controls: 0 for no effect and ±100 for the full control effect; potency is read from the fitted curve at half-maximal effect.

Cytochrome P450 3A4 (Homo sapiens), sequence (P08684 whole entry, looked up): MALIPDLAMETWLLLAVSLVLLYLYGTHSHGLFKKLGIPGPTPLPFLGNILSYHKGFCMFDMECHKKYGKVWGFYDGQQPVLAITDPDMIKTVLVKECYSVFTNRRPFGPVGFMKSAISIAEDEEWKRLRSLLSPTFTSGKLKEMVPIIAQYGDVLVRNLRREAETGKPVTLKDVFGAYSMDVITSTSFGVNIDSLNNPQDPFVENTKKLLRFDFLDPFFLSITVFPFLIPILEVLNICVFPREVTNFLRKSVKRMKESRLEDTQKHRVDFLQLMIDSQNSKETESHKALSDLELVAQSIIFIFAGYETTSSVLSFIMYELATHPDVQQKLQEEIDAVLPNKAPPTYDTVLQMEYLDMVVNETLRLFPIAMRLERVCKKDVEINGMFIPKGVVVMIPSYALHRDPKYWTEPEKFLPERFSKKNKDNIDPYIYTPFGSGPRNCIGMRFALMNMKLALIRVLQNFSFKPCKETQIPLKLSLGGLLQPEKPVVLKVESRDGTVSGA

This test addresses Cytochrome P450 3A4 (Homo sapiens) (UniProt P08684). Briefly: Cytochrome P450 Family 3 Subfamily A Member 4 (CYP3A4) small molecule antagonists: luciferase reporter qHTS assay (AID 1671201). Also: nearly all actives have a fitted effect of over 50% in size. The note with it: P450-Glo CYP3A4 enzyme, luciferin luminescence, 1 h; series mostly up to 115 µM; activity change, negative = inhibition: at the top concentration. An outline of the steps: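 Luminescent readout (RLU) proportional to CYP3A4 activity, from luciferin generated off a proluciferin substrate. Enzyme–substrate mix plus compound 10 min at room temp, NADPH regeneration 1 h, detection reagent 20 min.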
On the technique in general: In a reporter assay the amount or activity of a reporter protein is the signal.
For `Nc1ccc(F)cc1`, the “activity change, negative = inhibition” value is -3.47%. Still for that read-out and setting: next, `O=C(Oc1ccccc1)c1ccc2ccccc2c1O`: 26.3%; `CCCCCCCC(=O)Oc1c(Br)cc(C#N)cc1Br`: 68.1%; `CC(=O)NNC(C)=O`: 0.0328%. Still for that read-out and setting: next, `CCOC(=O)N1CCC(Nc2ccc(Cl)cc2N)CC1`: -2.93% [at 52.9 µM]; `CC(C)(C)C1(CCc2ccc(Cl)cc2)CO1` (stereo not drawn): 27.8%. With `CCCCCCCC/C=C\CCCCCCCC(=O)OCCO`, the Potency was 13.3 µM (active). On the same count and under the same terms, for `CC(C)(C(=O)c1cccnc1)c1cccnc1` the value was 0.389 µM (active). As for `CCOc1ncc(F)c(=O)[nH]1`, the “activity change, negative = inhibition” value is 10% [at 52.9 µM]. The same measure, in the same setting: next, `CC(C)OC(=O)c1ccccc1C(=O)OC(C)C`: 182%; `CC(C)COC(=O)c1ccc(O)cc1`: 5.54%; `CC1CCCO1` (stereo not drawn): 10%. For `CC/C=C\C/C=C\C/C=C\CCCCCCCC(=O)OCC`, the Potency was 72.7 µM (active). Turning to `CC1=C2[C@@H]([C@H](C)CC[C@H]2/C=C(\C)C(=O)O)[C@H](O)C1`, the “activity change, negative = inhibition” value was 0.586%. Turning to `O=C1OC[C@H](Cc2cccc(O)c2)[C@H]1Cc1cccc(O)c1`, the Potency was 9.58 µM (active). On to `COc1cc(S(=O)(=O)Nc2ccccc2)c(OC)cc1N`, for which the Potency was 3.56 µM (active).

On to `Cc1cc(CCC(=O)OCCOCCOCCOC(=O)CCc2cc(C)c(O)c(C(C)(C)C)c2)cc(C(C)(C)C)c1O`, for which the Potency is 2.46 µM (active).

Turning to `Cc1ccccc1S(N)(=O)=O`, the “activity change, negative = inhibition” value was 1.34%. Take `O=P(O)(O)Oc1ccccc1`: the “activity change, negative = inhibition” value is 10.1%.

Consider `C[C@@H]1[C@H](O)[C@@H](C)/C=C/C=C\C=C\C=C\C=C\C=C\C=C\[C@H](O[C@@H]2O[C@H](C)[C@@H](O)[C@H](N)[C@@H]2O)C[C@@H]2O[C@](O)(C[C@@H](O)C[C@@H](O)[C@H](O)CC[C@@H](O)C[C@@H](O)CC(=O)O[C@H]1C)C[C@H](O)[C@H]2C(=O)O` (stereo in doubt), for which the “activity change, negative = inhibition” value is 15.5%. As to `c1ccc(CCCc2ccncc2)cc1`, the Potency is 0.448 µM (active).

For the compound `COC(=O)c1sccc1S(N)(=O)=O`, the “activity change, negative = inhibition” value is 7.03%. For the compound `CC1C(C)(C)C2=C(C(=O)CCC2)C1(C)C` (stereo not drawn), the “activity change, negative = inhibition” value was -8.33%. For `C[C@@H]1C[C@H]2[C@@H]3CCC4=CC(=O)C=C[C@]4(C)[C@@]3(F)[C@@H](O)C[C@]2(C)[C@@]1(O)C(=O)COP(=O)(O)O`, the “activity change, negative = inhibition” value is -1.87%. On the same count and under the same terms, for `O=C(/C=C/c1ccc([N+](=O)[O-])cc1)c1ccccc1` the value was -13.5%. Same read-out and setting: for `O=C1CC[C@@H](C(=O)O)N1` the value was 3.6% [at 52.9 µM]. For `CCCCCc1ccco1`, the Potency was 23.2 µM (active). Consider `O=C(c1ccccc1)C1CCC1`, for which the “activity change, negative = inhibition” value was 20.9%.
